# Source: PubChem BioAssay
# Cardio protect: myocardial damage modulation in H9c2 cells; 360,000 compounds, 0.63% hits; AID 588492; H9c2 cardiomyocytes, H2O2 injury protection, ATPLite, 2 h; protection from H2O2 cell death, % at 20 µM;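 active = compounds giving at least 50% protection of heart cells from peroxide-induced death in the single-dose screen, raw or plate-pattern-corrected value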;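 note: 0% = DMSO wells with peroxide and 100% = DMSO wells without peroxide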
# aDG glyco act: alpha-DG glycosylation activation. Pro5-aDG cells, alpha-DG glycosylation AlphaScreen (IIH6); 0% Pro5, 100% B10-LARGE cell signal. activation, % at 10 µM. 360,000 compounds, 0.22% hits;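 active = activation of at least 8% versus controls, or a plate z-score of at least 8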;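 note: Pro5 are CHO cells carrying HIG-tagged alpha-DG that lacks glycosylation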
# Calpain2 inh: calpain II (pig) inhibition. AID 1236. inhibition, % at 16 µM. purified calpain II, fluorogenic peptide substrate, 30 min. 220,000 compounds, 0.37% hits;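 active = inhibition above about 50%, limit read from the data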
# beta cell repl: MIN6 beta-cell proliferation induction; proliferation, % at 10 µM; 330,000 compounds, 0.29% hits; AID 2380; MIN6 cells proliferation, ATPlite luminescence, 48 h; cells starved in 0.2% serum; 100% = growth in 10% serum;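 active = compounds whose signal lies at least 3.5 SD above the mean of all wells on their plate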;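 note: 0% = DMSO-treated cells in low-serum medium and 100% = 10% serum control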
# TAG inh: reduces triacylglycerol accumulation in H9c2 cells. Nile Red lipid (TAG) fluorescence; cells loaded with 200 µM oleic acid. inhibition, % at 12.5 µM. 230,000 compounds, 0.66% hits. AID 651582;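 active = pattern-corrected inhibition of lipid staining of at least 50% with the nuclear-stain viability signal not falling by more than 50%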;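 note: 0% = DMSO wells and 100% = triacsin C control wells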
# FAS-TE inh: inhibitors of human fatty acid synthase thioesterase domain. AID 602261. P49327. 360,000 compounds, 0.67% hits. inhibition, % at 15 µM. recombinant FAS-TE, OMFH fluorogenic substrate, fluorescence endpoint;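 active = compounds whose normalised, plate-corrected inhibition of enzyme fluorescence in the single-dose primary screen is 50% or more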;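 note: 0% = DMSO with enzyme and 100% = substrate without enzyme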
# The depositor's hits bear a star; / = no result given. Most compounds without a hit are left out; they make up all but 2.3% or so of the library.
SMILES,Cardio protect,aDG glyco act,Calpain2 inh,beta cell repl,TAG inh,FAS-TE inh
O=C(Cn1[nH]c(=O)c2ccccc2c1=O)OCC(=O)c1ccccc1,44.4,-0.1,/,4.9,-6.6,-2.2
COc1cccc(CN(C)CC(=O)Nc2cccc(C(F)(F)F)c2)c1OC,-10.6,0.2,63.0*,-0.3,-14.6,16.2
O=C(Cn1[nH]c(=O)c2ccccc2c1=O)OCC(=O)N1CCCc2ccccc21,85.6*,-0.1,0.9,1.6,5.2,-0.4
Cc1cc(SCC(=O)c2ccc(O)c(O)c2)nc2ccccc12,51.0*,0.1,-105.2,-3.4,4.3,6.9
CCOc1ccc(-c2noc(-c3cccnc3)n2)cc1OCC,13.9,0.0,18.3,3.0,-3.7,-0.9
O=C(O)[C@H](Cc1c[nH]c2ccccc12)Nc1ncccc1[N+](=O)[O-],-3.3,0.1,/,-0.6,/,-4.8
Cc1cccc(C2=NN(c3ccc(Br)cc3)[C@@H](C(=O)N3CCOC3=O)[C@@H]2c2ccc(Cl)cc2)c1,27.9,4.0,/,/,-2.5,74.3*
CC(C)NC(=O)N(C)C[C@@H]1Oc2cc(C#Cc3ccccn3)ccc2S(=O)(=O)N([C@@H](C)CO)C[C@H]1C,12.9,0.1,/,/,18.0,-5.6
CCCCN(CC)C(=O)c1ccc(Cl)c(Cl)c1,-2.6,0.2,13.2,-3.7,-19.0,-1.3
Cc1cccc(/C=N/Nc2cc(N3CCOCC3)nc(N3CCOCC3)n2)c1,-2.0,0.6,14.0,-2.4,/,15.6
CCOc1ccc(CCNC(=O)COc2cccc(-n3cnnn3)c2)cc1OCC,1.3,0.3,/,1.7,26.0,-3.5
COc1cccc(/C=N/Nc2nn3cnnc3c3ccccc23)c1O,50.1*,-0.3,27.8,2.0,-5.1,9.8
CC1=NCC(C)c2ccccc21 (centres undefined),10.1,0.0,/,/,-4.4,-8.3
COc1ccc(C(C)C)cc1-c1cc(C(=O)NCc2cccc(C(F)(F)F)c2)[nH]n1,-7.8,0.6,/,/,39.7,15.9
CCOc1cc(/C=C/c2nc3ccccc3c(=O)[nH]2)ccc1O,57.1*,-0.1,/,-5.1,/,-2.0
COc1ccccc1OCC(=O)NCCC1=CCCCC1,3.9,0.4,14.3,-4.0,/,-6.2
COc1cc2c(cc1OC)C(COc1ccc3c(C)cc(=O)oc3c1)N(C(=O)c1ccco1)CC2 (centres undefined),57.6*,-0.3,-61.3,3.3,38.8,17.7
COc1ccc(CN2CCC(N3CC(C)OC(C)C3)CC2)c(OC)c1OC (centres undefined),7.8,0.2,/,1.4,/,-3.1
CCOC(=O)Oc1c(OC)cc(C(=O)O[C@@H]2C[C@@H]3CN4CCc5c([nH]c6cc(OC)ccc56)[C@H]4C[C@@H]3[C@H](C(=O)OC)[C@H]2OC)cc1OC,-26.1,0.0,/,-7.6,60.2*,10.4
CCOC(=O)C1CCCN(C2CC(=O)N(c3ccccc3)C2=O)C1 (centres undefined),9.7,0.0,2.6,0.2,4.8,-10.2
Cn1c(N/N=C/c2cccs2)cc(=O)n(C)c1=O,-6.6,-0.3,-41.4,-2.0,-7.6,-2.4
O=C(Nc1ccc2ccccc2c1)C(c1ccccc1)n1c(=O)c(-c2cc3ccccc3[nH]2)nc2ccccc21 (centres undefined),/,1.7,/,/,/,/
CC(Sc1nnc(Cc2ccccc2)o1)C(=O)Nc1ccccc1[N+](=O)[O-] (centres undefined),5.2,0.2,/,-0.6,0.0,-1.1
CN(C)C(=O)C1C2NC(=S)N(c3cccc(Cl)c3)C1(C)Oc1ccc(Cl)cc12 (centres undefined),56.5*,-0.1,-37.3,-2.6,-4.3,9.4
CCOC(=O)c1c(C)nc2sc3c(=O)n(-c4ccc(C(C)=O)cc4)cnc3c2c1-c1ccc(OC)cc1,68.3*,-0.1,-109.0,-4.0,/,38.4
COc1ccc(N=C2S/C(=C\c3ccc(OCC(=O)O)cc3)C(=O)N2CCc2c[nH]c3ccccc23)cc1,-5.3,0.0,82.1*,-2.9,13.0,7.9
Cc1ccc(C(=O)N/C(=C\c2ccc(-c3ccccc3[N+](=O)[O-])o2)C(=O)NCCN(C)C)cc1,-21.5,1.9*,/,-5.2,57.2*,7.6
O=C(Nc1nccs1)c1cn(-c2ccccc2)nc1-c1ccncc1,18.8,0.4,-96.4,-0.2,35.8,-3.8
CCSc1nnc(N)s1,76.3*,0.4,5.3,0.1,/,-8.9
